The test system of assay [1] is Human papillomavirus type 1a protein E7 (residues 44-93). Kind of assay: HPV1a E7 fragment binders on microarrays, primary screen, biochemical, small-molecule microarray, residues 44-93, 635 nm fluorescence (AID 1108).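 Further: E7 fragment applied at 1 µg/mL in TBST for 1 h at 4 C; score combines spot fluorescence with its signal to noise ratio.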 The following applies: small-molecule microarray binding, fluorescence 635 nm; higher = more signal.
Assay [2] is described as follows: modulators of HCV replicon luciferase signal, primary screen, HCV replication inhibitor project, Huh7 cells, luciferase reporter (AID 1109).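 Further: huh7 hepatoma cells harbouring a luciferase neomycin HCV replicon reporter; luciferase luminescence as measure of HCV replicon replication; test concentration not given here.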 The following applies: 48 h, higher = more signal. On the technique in general: Replicon systems follow genome replication, usually without infectious particles.
Assay [3] concerns the target Left-right determination factor 2 (Homo sapiens) (UniProt O00292). Briefly: LEFTY2 binders on small-molecule microarrays, primary screen, biochemical, small-molecule microarray, 635 nm fluorescence scan (AID 1110). The following applies: LEFTY2 binding, higher = more signal.
For assay [4], the target named is Calmodulin-1 (Homo sapiens) (UniProt P0DP23). Kind of assay: CALM1 binders on microarrays, EGTA buffer, profiling panel, biochemical, small-molecule microarray, Cy5-labelled CALM1 (AID 1111).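 Further: labelled calmodulin applied in Tris saline Tween buffer holding calcium plus EGTA and DTT.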 The following applies: Cy5-CALM1 binding fluorescence, higher = more signal.
Assay [5] has the same target. Kind of assay: calcium-bound CALM1 binders on microarrays, profiling panel, artefact control for SMM control-protein annotation, biochemical, small-molecule microarray, Cy5-labelled CALM1, plus calcium (AID 1112).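 Further: score merges spot fluorescence with signal to noise from triplicate slides.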 The following applies: Cy5-CALM1 binding fluorescence, higher = more signal.
Assay [6] is described as follows: small-molecule microarray binders of probe aWnt5a, primary screen, biochemical, biotinylated probe, 635/667 nm fluorescence (AID 1113).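 Further: score merges 667 nm fluorescence intensity with signal-to-noise per printed feature.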 The following applies: higher = more signal.
Assay [7] is described as follows: small-molecule microarray binders of probe aShh, primary screen, biochemical, biotinylated probe, 635/667 nm fluorescence (AID 1114).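 Further: probe is biotin-labelled aShh protein from a stem cell growth factor screen; measures binding of labelled protein to compounds printed on the slide; score merges feature fluorescence at 667 nm with signal-to-noise.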 The following applies: higher = more signal.
Assay [8] in a line: small-molecule microarray binders of probe aNog, primary screen, biochemical, biotinylated probe, 635/667 nm fluorescence (AID 1115).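 Further: probe is biotinylated aNog protein used at 0.15 µg/mL for 1 h at 4 C; z-score combines 667 nm fluorescence of each spot with its signal to noise.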 The following applies: higher = more signal.
The target in assay [9] is Torsin-1A-interacting protein 1 (Homo sapiens) (UniProt Q5JTV8). Kind of assay: LAP1 binders from COS7 cell lysate, primary screen, small-molecule microarray, 635/667 nm fluorescence (AID 1116). The following applies: COS7-hLAP1 lysate binding, 635 nm fluorescence, higher = more signal.
In assay [10] the target is Alpha-bungarotoxin (Bungarus multicinctus) (UniProt P60615). Briefly: alpha-bungarotoxin binders on microarray, profiling panel, artefact control for SMM control protein annotation, biochemical, small-molecule microarray, Alexa647 label, 635/667 nm fluorescence (AID 1117). The following applies: alpha-BTX-A647 binding fluorescence, higher = more signal.
Sequence of Alpha-bungarotoxin (Bungarus multicinctus) (P60615 whole entry, looked up): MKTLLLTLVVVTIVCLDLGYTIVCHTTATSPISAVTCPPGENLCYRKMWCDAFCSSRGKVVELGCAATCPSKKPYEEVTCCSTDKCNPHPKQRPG

Sequence of Torsin-1A-interacting protein 1 (Homo sapiens) (Q5JTV8 whole entry, looked up): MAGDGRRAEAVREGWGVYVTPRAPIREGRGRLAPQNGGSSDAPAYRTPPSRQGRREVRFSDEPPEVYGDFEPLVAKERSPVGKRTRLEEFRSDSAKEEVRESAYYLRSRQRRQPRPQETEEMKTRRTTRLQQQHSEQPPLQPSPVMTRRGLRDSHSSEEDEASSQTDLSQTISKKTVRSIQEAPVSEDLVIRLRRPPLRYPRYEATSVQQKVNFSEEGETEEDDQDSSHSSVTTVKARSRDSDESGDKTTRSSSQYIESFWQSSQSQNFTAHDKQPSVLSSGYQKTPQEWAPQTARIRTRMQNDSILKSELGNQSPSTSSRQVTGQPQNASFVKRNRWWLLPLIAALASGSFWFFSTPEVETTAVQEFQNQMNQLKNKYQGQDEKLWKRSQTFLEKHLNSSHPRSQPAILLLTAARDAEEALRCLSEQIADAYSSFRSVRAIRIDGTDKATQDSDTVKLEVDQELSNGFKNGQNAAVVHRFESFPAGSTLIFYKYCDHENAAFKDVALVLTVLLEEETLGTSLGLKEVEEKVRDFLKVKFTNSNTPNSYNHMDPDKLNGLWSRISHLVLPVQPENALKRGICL
Sequence of Left-right determination factor 2 (Homo sapiens) (O00292 whole entry, looked up): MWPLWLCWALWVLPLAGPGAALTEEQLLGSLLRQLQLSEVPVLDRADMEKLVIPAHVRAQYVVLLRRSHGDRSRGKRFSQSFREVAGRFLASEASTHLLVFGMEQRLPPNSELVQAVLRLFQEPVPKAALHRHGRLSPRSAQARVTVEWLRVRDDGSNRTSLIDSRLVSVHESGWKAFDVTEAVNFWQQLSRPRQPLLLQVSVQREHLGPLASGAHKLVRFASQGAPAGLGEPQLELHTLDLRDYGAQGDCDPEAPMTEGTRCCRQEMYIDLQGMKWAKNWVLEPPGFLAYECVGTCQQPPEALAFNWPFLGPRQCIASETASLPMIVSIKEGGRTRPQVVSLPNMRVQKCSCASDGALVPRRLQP

Consider `COc1ccc(O[C@@H]2[C@H](O)CO[C@@H]2C=Cc2ccccc2)cc1`, for which the composite z-score in [1] is 0.16; in [3] it was 0.138; in [4], 0.0425; in assay [5], -0.665; in assay [6], -0.148; in [7], -0.399. In addition, the composite z-score in assay [8] is -0.111; in assay [9], 0.288; in [10], 0.369. The molecule further gave a z-score in assay [2] of 0.238.

`CO[C@@H]1COC(=O)CC=C[C@H](C)[C@H](OC)COC(=O)[C@H](C)NC(=O)CC=C[C@H]1C`: the composite z-score in [1] was -0.724; in assay [3], 0.965; in assay [4] it was -0.981; in assay [5], -2.34; in [6] it was -0.0145; in [7], 0.479. Also, the composite z-score is -0.368 in assay [8], -0.242 in assay [9] and -0.592 in [10]. In [2], this molecule showed a z-score of 1.39.

Take `CC[C@@H](c1ccccc1)n1c(=O)n2n(c1=O)[C@H]1[C@H](O)[C@@H]3O[C@@H]3C(=NOC[C@@H](O)COCc3ccco3)[C@H]1CC2`: the composite z-score in assay [1] was -0.629; in [3] it was 0.0632; in assay [4], -1.26; in assay [5], -1.51; in assay [6], -0.145; in [7], -0.276. Moreover, the composite z-score in assay [8] was 0.618; in assay [9], -0.298; in [10], -0.201. The same molecule returned a z-score in assay [2] of -2.55.

As for `CC(C)CON=C1C[C@@H](O)[C@@H](O)[C@@H]2[C@@H]3C(=O)N(C4CCCCC4)C(=O)[C@@H]3CC[C@@H]12`, the composite z-score in [1] was -0.991; in assay [3], 0.0528; in [4], -0.333; in assay [5] it was -0.558; in assay [6], -0.178; in [7], -0.279. The composite z-score in assay [8] was -0.417; in assay [9] it was 0.136; in [10] it was 0.673. The molecule also displayed a z-score in [2] of -1.6.

As to `CCN1C(=O)[C@H]2[C@H]3[C@H](O)[C@H](O)CC(=NNC(=O)OCc4ccc(OC)cc4)[C@@H]3CC[C@H]2C1=O`, the composite z-score is -0.246 in assay [1]; -0.0843 in assay [3]; -0.484 in assay [4]; -0.732 in assay [5]; -0.261 in assay [6]; 0.401 in [7]. Moreover, the composite z-score in [8] is -0.272; in assay [9], -0.717; in assay [10] it was 0.374. The molecule further registered a z-score in assay [2] of -0.193.

Turning to `C=CC[C@@H]1C=C[C@H](ON=C(C)CCC(=O)OC[C@H]2O[C@H](c3ccccc3)C=C[C@@H]2Oc2ccc(OC)cc2)[C@@H](CO)O1`, the composite z-score in assay [1] is -0.0821; in [3], -0.189; in assay [4] it was -0.725; in [5] it was -0.878; in assay [6], -0.152; in assay [7], -0.221. Moreover, the figures for the composite z-score in assay [8], in [9] and in assay [10] were -0.158, 0.106 and -0.55, respectively. In [2], the z-score is -1.54.

In the case of `COC(=O)CC=C[C@@H](C)[C@@H](C=NOC(C)CN1CCCc2nc(C)c(C)cc21)OC` (stereo not given in full), the composite z-score was 0.633 in assay [1]; 0.517 in assay [3]; 0.539 in [4]; -0.733 in assay [5]; 0.133 in [6]; -0.223 in assay [7]. The composite z-score is -0.291 in assay [8], 0.106 in [9] and 1.43 in [10]. The same molecule displayed a z-score in [2] of -0.256.

On to `COC(=O)CC=C[C@@H](C)[C@@H]1C=C[C@H](O)[C@@H](CO)O1`, for which the composite z-score in assay [1] was 0.0429; in assay [3], 0.43; in [4] it was 0.367; in assay [5] it was -0.818; in assay [6] it was -0.154; in assay [7], 0.647. The composite z-score is -0.546 in [8], 0.297 in assay [9] and -0.139 in [10]. This molecule also gave a z-score in assay [2] of -0.0733.

Turning to `CC(C)=CCCC(C)=CCON=C1C[C@@H](O)[C@@H](O)[C@@H]2[C@@H]3C(=O)N(C(C)(C)C)C(=O)[C@@H]3CC[C@@H]12`, the composite z-score was 0.0739 in assay [1]; 0.542 in [3]; -0.195 in assay [4]; -0.608 in assay [5]; -0.0203 in assay [6]; -0.0626 in assay [7]. Besides, the figures for the composite z-score in assay [8], in assay [9] and in assay [10] were -0.116, 0.1 and 0.372, respectively. In assay [2], this molecule had a z-score of -0.0781.

In the case of `CC(CCN1CCCCc2nc(C)c(C)cc21)=NO[C@H](C)c1cn([C@H](CO)Cc2ccccc2)nn1`, the composite z-score in [1] was 0.0596; in assay [3] it was 0.708; in [4], -0.418; in assay [5], -0.763; in [6], 0.103; in [7], 0.163. The composite z-score in assay [8] was -0.208; in [9], 0.488; in assay [10], -0.276. Further, the z-score in [2] is -1.13.

Turning to `C[C@@H](c1ccccc1)N1C(=O)[C@H]2[C@H]3[C@H](O)[C@H](O)CC(=NO[C@@H]4O[C@H](CO)[C@@H](O)[C@H](O)[C@H]4O)[C@H]3CC[C@H]2C1=O`, the composite z-score in assay [1] is 0.668; in [3], 0.414; in assay [4], -0.222; in assay [5], -0.461; in assay [6], -0.196; in assay [7], 0.147. Moreover, the composite z-score in [8] is -0.206; in assay [9] it was 0.163; in assay [10] it was 0.556. The molecule further had a z-score in assay [2] of -0.087.

`CC(CCN1CCCc2nc(C)c(C)cc21)=NO[C@@H](C)c1cc(-c2c(C)cc(C)cc2C)no1`: the composite z-score in [1] was 0.788; in assay [3], 0.231; in [4], 0.446; in assay [5] it was -0.17; in assay [6] it was -0.101; in assay [7], 0.0952. Also, the composite z-score amounted to 0.173 in assay [8], 0.601 in assay [9] and 0.494 in assay [10]. In addition, the z-score in assay [2] is -0.414.

`C[C@@H]1C=CCC(=O)OC[C@H]2O[C@@H](C=C[C@@H]2O)[C@H](C)C=CCC(=O)OC1`: the composite z-score in assay [1] was -1.9; in assay [3], 1.59; in assay [4] it was -1.35; in assay [5] it was -2.47; in [6], -0.359; in [7], -0.0626. Besides, the composite z-score in [8] was -0.285; in assay [9] it was 0.113; in assay [10], 0.981. Moreover, in assay [2], the z-score is -0.362.

As to `CC(C)=CCCC(C)=CCON=C1C[C@@H](O)[C@@H](O)[C@@H]2[C@@H]3C(=O)N(Cc4ccccc4)C(=O)[C@@H]3CC[C@@H]12`, the composite z-score in assay [1] was 0.209; in assay [3], 1.08; in assay [4], -0.488; in assay [5], -1.32; in assay [6], -0.154; in [7], -0.214. In addition, the composite z-score in [8] is -0.0709; in assay [9], 0.712; in assay [10], 0.398. Moreover, in assay [2], the z-score was determined as 0.45.

As for `CCOC(=O)NN=C1C[C@@H](O)[C@@H](O)[C@@H]2[C@@H]3C(=O)N(C(C)(C)C)C(=O)[C@@H]3CC[C@H]12`, the composite z-score in [1] is 0.217; in [3] it was 0.481; in assay [4] it was -0.0749; in assay [5], -0.913; in assay [6], 0.0068; in assay [7], 0.108. For the same molecule, the composite z-score was -0.171 in assay [8], 0.0059 in assay [9] and -0.0211 in assay [10]. This molecule also gave a z-score in assay [2] of -0.0742.

Take `CCc1cc2c(nc1CC)CCN(CCC(C)=NO[C@H](C)c1cn([C@H](CO)Cc3ccccc3)nn1)C2`: the composite z-score was 0.21 in assay [1]; 0.437 in assay [3]; -0.315 in assay [4]; -0.439 in assay [5]; -0.0165 in assay [6]; 1.19 in [7]. In addition, the figures for the composite z-score in [8], in assay [9] and in assay [10] were -0.4, 0.967 and 0.568, respectively. Also, the z-score in [2] was -2.38.

Take `CCOC(=O)[C@H](CC(C)C)NC(=O)CCC1CC(OC(=O)NCCc2ccc(F)cc2)CC2(CCCC(COC(=O)NCCC(C)C)O2)O1` (stereo not given in full): the composite z-score in assay [1] was 0.48; in assay [3] it was 0.344; in [4], 0.586; in assay [5], -0.216; in assay [6], -0.0383; in assay [7], -0.0733. For the same molecule, the composite z-score in assay [8] is -0.108; in assay [9], -0.0671; in assay [10] it was 1.21. For the same molecule, in assay [2], the z-score stood at 0.314.

Source of the values: PubChem BioAssay.
